Compounds without any hit were thinned out: in the full panel of roughly 79,000, 15% have a hit. Calls of active or inactive are those of the source. Cut-off read from the data, not from the text of the source: active = growth inhibition above about 70%; inactive = the rest.
Experiments:
[1] = NCI Yeast Anticancer Drug Screen. Data for the rad52 strain (AID 147);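 note: 0% = growth of vehicle-treated control cultures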; details: S. cerevisiae rad52 mutant growth inhibition, active compounds read high
Summary of the method: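 Here a repair-compromised yeast strain receives each compound; its growth is then quantified and normalised to vehicle-only controls.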

[2] = NCI Yeast Anticancer Drug Screen. Data for the rad50EPP+ strain (AID 151);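 note: 0% = growth of vehicle-treated control cultures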; details: S. cerevisiae rad50 mutant strain, active compounds read high
Summary of the method: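 Read-out is yeast growth inhibition relative to vehicle; cells used were the rad50EPP+ strain.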

[3] = NCI Yeast Anticancer Drug Screen. Data for the mgt1 strain (AID 153); details: S. cerevisiae mgt1 mutant growth inhibition, active compounds read high
Summary of the method: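 Measured: inhibition of mgt1 yeast growth by compound, normalized to vehicle-treated cultures.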

[4] = NCI Yeast Anticancer Drug Screen. Data for the rad50 strain (AID 155);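 note: 0% = growth of vehicle-only cultures of the same strain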; details: S. cerevisiae rad50 strain growth inhibition, active compounds read high
Summary of the method: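 Genetically altered yeast (DNA repair pathway); compound treatment; growth inhibition vs vehicle ctrl.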

[5] = NCI Yeast Anticancer Drug Screen. Data for the mec2-1 strain (AID 157); details: S. cerevisiae mec2-1 strain, active compounds read high
Summary of the method: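 Using mec2-1 yeast: add compound, measure growth, express inhibition versus vehicle-treated cultures.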

[6] = NCI Yeast Anticancer Drug Screen. Data for the rad14 strain (AID 159);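 note: 0% = growth of vehicle-treated control cultures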; details: S. cerevisiae rad14 strain growth inhibition, active compounds read high
Summary of the method: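 Test compounds were applied to a repair-deficient yeast strain. Its growth was then compared with that of cultures given vehicle alone, and inhibition was expressed relative to those controls.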

[7] = NCI Yeast Anticancer Drug Screen. Data for the sgs1 mgt1 strain (AID 161);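 note: 0% = growth of cultures given vehicle only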; details: S. cerevisiae sgs1 mgt1 strain, active compounds read high
Summary of the method: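 Growth of a repair-deficient yeast mutant was monitored after compound treatment and expressed as inhibition relative to vehicle-treated cultures.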

[8] = NCI Yeast Anticancer Drug Screen. Data for the CLN2oe strain (AID 163);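 note: 0% = growth of vehicle-only control cultures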; details: S. cerevisiae CLN2oe strain, active compounds read high
Summary of the method: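 Whole-cell yeast growth assay. A strain engineered for altered cell-cycle control received compound, and inhibition relative to vehicle-treated cultures was recorded.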

[9] = NCI Yeast Anticancer Drug Screen. Data for the cln2 rad14 strain (AID 165);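 note: 0% = growth equal to vehicle treated cultures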; details: S. cerevisiae cln2 rad14 strain, active compounds read high
Summary of the method: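 Yeast strain cln2 rad14, bearing defects in cell cycle control and DNA repair, serves as the test system; values reflect growth inhibition compared with vehicle.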

[10] = NCI Yeast Anticancer Drug Screen. Data for the bub3 strain (AID 167); details: S. cerevisiae bub3 mutant strain, active compounds read high
Summary of the method: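 Yeast carrying a defined mutation is treated with each compound, and growth is compared with that of vehicle-exposed cells to give inhibition.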

[11] = NCI Yeast Anticancer Drug Screen. Data for the wt2 strain (AID 169);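 note: 0% = growth of vehicle-treated yeast cultures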; details: S. cerevisiae wt2 strain growth inhibition, active compounds read high
Summary of the method: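 Treated yeast vs. vehicle-treated yeast: growth inhibition determined.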

[12] = NCI Yeast Anticancer Drug Screen. Data for the mlh1 strain (AID 171);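 note: 0% = growth of vehicle-treated control cultures of the same strain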; details: S. cerevisiae mlh1 strain growth inhibition, active compounds read high
Summary of the method: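 A yeast strain with a defined genetic lesion serves as the test organism. Cultures receive compound or vehicle, and growth is measured.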

[13] = NCI Yeast Anticancer Drug Screen. Data for the sgs1 strain (AID 173);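 note: 0% = growth of vehicle-only control cultures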; details: S. cerevisiae sgs1 mutant, active compounds read high
Summary of the method: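 A genetically defined yeast mutant is incubated with the test compound, and its growth is compared to that of the same strain given vehicle.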

[14] = NCI Yeast Anticancer Drug Screen. Data for the mlh1 rad18 strain (AID 175); details: S. cerevisiae mlh1 rad18 strain growth inhibition, active compounds read high
Summary of the method: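 Steps: expose repair-defective yeast to compound; measure growth; express inhibition against vehicle-treated controls.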

[15] = NCI Yeast Anticancer Drug Screen. Data for the rad18 strain (AID 177); details: S. cerevisiae rad18 mutant growth inhibition, active compounds read high
Summary of the method: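 Measured value is growth inhibition of a yeast strain bearing a DNA repair alteration, referenced to vehicle-treated cells.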

[16] = at 5.0 µM (retest, dose inferred, filed as 0.5)
[17] = at 50.0 µM (retest, dose inferred, filed as 5.0)

Measured: growth inhibition

Cc1cccc[n+]1C1CCc2c(ccc3ccccc23)C1=O (stereo not drawn)
inactive: [1]; at 1.2 µM 5% | [1]; at 3.7 µM 2% | [1]; at 11.0 µM 1% | [1]; at 33.0 µM 14% | [2]; at 1.2 µM 6% | [2]; at 3.7 µM 9% | [2]; at 11.0 µM 8% | [2]; at 33.0 µM 37% | [2]; at 100.0 µM 63% | [3]; at 1.2 µM -4% | [3]; at 3.7 µM 2% | [3]; at 11.0 µM 0% | [3]; at 33.0 µM 2% | [3]; at 100.0 µM 35% | [4]; at 1.2 µM 5% | [4]; at 3.7 µM 2% | [4]; [16] -1% | [4]; at 11.0 µM 0% | [4]; at 33.0 µM 16% | [4]; [17] 40% | [4]; at 100.0 µM 68% | [5]; at 1.2 µM -1% | [5]; at 3.7 µM -4% | [5]; [16] 2% | [5]; at 11.0 µM -1% | [5]; at 33.0 µM 2% | [5]; at 100.0 µM 62% | [6]; at 1.2 µM 4% | [6]; at 3.7 µM 2% | [6]; at 11.0 µM 3% | [6]; at 33.0 µM 12% | [6]; at 100.0 µM 61% | [7]; [16] 3% | [7]; [17] 55% | [8]; at 1.2 µM -6% | [8]; at 3.7 µM -3% | [8]; at 11.0 µM -5% | [8]; at 33.0 µM -1% | [8]; at 100.0 µM 48% | [9]; [16] 0% | [9]; [17] 26% | [9]; at 50.0 µM 26.6% | [10]; at 1.2 µM -2% | [10]; at 3.7 µM 0% | [10]; [16] -4% | [10]; at 11.0 µM 3% | [10]; at 33.0 µM 18% | [11]; at 1.2 µM -6% | [11]; at 3.7 µM -8% | [11]; at 11.0 µM -11% | [11]; at 33.0 µM -9% | [11]; at 100.0 µM 65% | [12]; at 1.2 µM 2% | [12]; at 3.7 µM 1% | [12]; at 11.0 µM 2% | [12]; at 33.0 µM 10% | [12]; at 100.0 µM 68% | [13]; at 1.2 µM -14% | [13]; at 3.7 µM -6% | [13]; at 11.0 µM -26% | [13]; at 33.0 µM -5% | [13]; at 100.0 µM 69% | [14]; [16] 2% | [15]; at 1.2 µM 2% | [15]; at 3.7 µM 3% | [15]; at 11.0 µM 2% | [15]; at 33.0 µM 6%
active: [1]; at 100.0 µM 70% | [4]; at 50.0 µM 74.9% | [5]; [17] 70% | [5]; at 50.0 µM 74.3% | [7]; at 50.0 µM 93.3% | [10]; [17] 70% | [10]; at 50.0 µM 98.2% | [10]; at 100.0 µM 72% | [14]; [17] 73% | [14]; at 50.0 µM 89.7% | [15]; at 100.0 µM 79%
